Screen size: about 5,500 compounds; about 2,000 (36%) were called active. About 18% were inconclusive and are not listed. Rule as the data show it: active = normalized growth mostly below about 0.91 (no sharp cut-off); inconclusive = no clear call, values can overlap the other calls; inactive = mostly above about 0.92. Some of the results follow.
Test: chemical genetic growth profiling, strain panel (AID 1159580);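 also: tested at 20 µM; growth read once vehicle control cultures reached saturation at 30 °C; 1 = growth at the plate median or of vehicle wells; lower values mean less growth of the strain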
Conditions: S. cerevisiae deletion strains, growth OD
[1] = locus YAR019C, strain CDC15, hits give low values
[2] = locus YBL105C, strain PKC1, hits give low values
[3] = locus YBR135W, strain CKS1, hits give low values
[4] = locus YBR136W, strain MEC1, hits give low values
[5] = locus YBR160W, strain CDC28, hits give low values
[6] = locus YDL017W, strain CDC7, hits give low values
[7] = locus YDL028C, strain MPS1, hits give low values
[8] = locus YDL101C, strain DUN1, hits give low values
[9] = locus YDL108W, strain KIN28, hits give low values
[10] = locus YDL132W, strain cdc53, hits give low values
[11] = locus YDL214C, strain PRR2, hits give low values
[12] = locus YDR052C, strain DBF4, hits give low values
[13] = locus YDR054C, strain cdc34, hits give low values
[14] = locus YDR226W, strain ADK1, hits give low values
[15] = locus YDR477W, strain SNF1, hits give low values
[16] = locus YER123W, strain YCK3, hits give low values
[17] = locus YER133W, strain GLC7, hits give low values
[18] = locus YFL009W, strain cdc4, hits give low values
[19] = locus YFL029C, strain CAK1, hits give low values
[20] = locus YFR003C, strain YPI1, hits give low values
[21] = locus YFR019W, strain FAB1, hits give low values
[22] = locus YFR028C, strain CDC14, hits give low values
[23] = locus YGR040W, strain KSS1, hits give low values
[24] = locus YGR052W, strain FMP48, hits give low values
[25] = locus YGR092W, strain DBF2, hits give low values
[26] = locus YHR030C, strain SLT2, hits give low values
[27] = locus YHR079C, strain IRE1, hits give low values
[28] = locus YHR082C, strain KSP1, hits give low values
[29] = locus YHR205W, strain SCH9, hits give low values
[30] = locus YIL147C, strain SLN1, hits give low values
[31] = locus YJL095W, strain BCK1, hits give low values
[32] = locus YJL128C, strain PBS2, hits give low values
[33] = locus YJL157C, strain FAR1, hits give low values
[34] = locus YJR016C, strain ILV3, hits give low values
[35] = locus YJR066W, strain TOR1 (second series), hits give low values
[36] = locus YJR066W, strain TOR1, hits give low values
[37] = locus YKL048C, strain ELM1, hits give low values
[38] = locus YKL067W, strain YNK1, hits give low values
[39] = locus YKL101W, strain HSL1, hits give low values
[40] = locus YKL193C, strain SDS22, hits give low values
[41] = locus YKL203C, strain TOR2, hits give low values
[42] = locus YLR113W, strain HOG1, hits give low values
[43] = locus YLR133W, strain CKI1, hits give low values
[44] = locus YLR403W, strain SFP1, hits give low values
[45] = locus YML070W, strain DAK1, hits give low values
[46] = locus YMR001C, strain CDC5, hits give low values
[47] = locus YMR205C, strain PFK2 (second series), hits give low values
[48] = locus YMR277W, strain FCP1, hits give low values
[49] = locus YNL006W, strain LST8, hits give low values
[50] = locus YNL020C, strain ARK1, hits give low values
[51] = locus YNL161W, strain CBK1, hits give low values
[52] = locus YNL183C, strain NPR1, hits give low values
[53] = locus YNL207W, strain RIO2, hits give low values
[54] = locus YNL222W, strain SSU72, hits give low values
[55] = locus YNL307C, strain MCK1 (second series), hits give low values
[56] = locus YOL078W, strain AVO1, hits give low values
[57] = locus YOL136C, strain PFK27, hits give low values
[58] = locus YOR061W, strain CKA2, hits give low values
[59] = locus YOR119C, strain RIO1, hits give low values
[60] = locus YOR231W, strain MKK1, hits give low values
[61] = locus YOR329C, strain SCD5, hits give low values
[62] = locus YPL031C, strain PHO85, hits give low values
[63] = locus YPL153C, strain RAD53, hits give low values
[64] = locus YPL204W, strain HRR25, hits give low values
[65] = locus YPL209C, strain IPL1, hits give low values
[66] = locus YPL256C, strain CLN2, hits give low values
[67] = locus YPR025C, strain CCL1, hits give low values
[68] = locus YPR106W, strain ISR1, hits give low values
[69] = locus YPR111W, strain DBF20, hits give low values
[70] = strain NNK1, hits give low values
[71] = strain TSCII, hits give low values

Measured: normalized growth

CC(C)(C)c1csc(NC(=O)c2ccc(Cl)cc2Cl)n1
active: [42] 0.716 | [66] 0.843
inactive: [1] 0.974 | [2] 0.976 | [3] 0.981 | [4] 0.971 | [5] 0.983 | [6] 0.973 | [7] 0.978 | [8] 0.962 | [9] 0.98 | [10] 0.978 | [11] 0.919 | [12] 0.991 | [13] 0.961 | [14] 0.97 | [15] 0.963 | [16] 0.95 | [17] 0.94 | [18] 0.966 | [19] 0.973 | [20] 0.964 | [21] 0.972 | [22] 0.975 | [23] 0.954 | [24] 0.938 | [25] 0.93 | [26] 0.867 | [27] 0.819 | [28] 0.98 | [29] 0.805 | [30] 0.973 | [31] 0.785 | [32] 0.864 | [33] 0.964 | [34] 0.978 | [35] 0.976 | [36] 0.993 | [37] 0.938 | [38] 0.939 | [39] 0.901 | [40] 0.958 | [41] 1.01 | [43] 0.968 | [44] 0.913 | [45] 0.9 | [46] 0.972 | [47] 0.931 | [48] 0.97 | [49] 0.98 | [50] 0.943 | [51] 0.974 | [52] 0.953 | [53] 0.967 | [54] 0.961 | [55] 0.91 | [56] 0.969 | [57] 0.917 | [58] 0.956 | [59] 1.01 | [60] 0.898 | [61] 0.975 | [62] 0.948 | [63] 0.946 | [64] 0.966 | [65] 0.982 | [67] 0.977 | [68] 0.958 | [69] 0.946 | [70] 0.938 | [71] 0.972

C/C(=N/Nc1nc(C(C)(C)C)cs1)c1ccc(Cl)c(Cl)c1
inactive: [1] 0.986 | [2] 0.983 | [3] 0.994 | [4] 0.99 | [5] 0.987 | [6] 0.981 | [7] 0.996 | [8] 0.981 | [9] 0.994 | [10] 0.99 | [11] 0.919 | [12] 0.977 | [13] 0.978 | [14] 0.973 | [15] 0.944 | [16] 0.844 | [17] 0.943 | [18] 0.987 | [19] 0.981 | [20] 0.985 | [21] 0.91 | [22] 0.994 | [23] 0.945 | [24] 0.932 | [25] 0.923 | [27] 0.759 | [28] 0.965 | [29] 0.953 | [30] 0.993 | [31] 0.839 | [32] 0.954 | [33] 0.889 | [34] 0.993 | [35] 0.835 | [36] 0.891 | [37] 0.97 | [38] 0.949 | [39] 0.98 | [40] 0.991 | [41] 0.969 | [43] 0.933 | [44] 0.908 | [45] 0.916 | [46] 0.983 | [47] 0.97 | [48] 0.986 | [49] 0.986 | [50] 0.917 | [51] 0.99 | [52] 0.92 | [53] 0.976 | [54] 0.987 | [55] 0.899 | [56] 0.989 | [57] 0.871 | [58] 0.943 | [59] 1 | [60] 0.792 | [61] 0.981 | [62] 0.903 | [63] 0.932 | [64] 0.899 | [65] 0.987 | [67] 0.992 | [68] 0.983 | [69] 0.974 | [70] 0.974 | [71] 0.989
active: [26] 0.753 | [42] 0.803 | [66] 0.757

Reference: PubChem BioAssay AID1159580 (chemical genetic matrix, 2015)
